Experimental data taken from PubChem BioAssay (NCI).
The panel holds about 79,000 compounds, 15% with a hit somewhere; the sample as a whole holds those more often. Unmarked numbers belong to inactive results. The source made the active and inactive calls. No stated cut-off is given here; in the data, active means growth inhibition above about 70%; inactive means the rest.

How the values were obtained:
[1] = NCI Yeast Anticancer Drug Screen. Data for the rad52 strain (AID 147);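 further: 0% = growth of vehicle-treated control cultures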; details: S. cerevisiae rad52 mutant growth inhibition, active compounds read high
In short: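 Read-out: growth inhibition versus vehicle-treated controls. Cells were a DNA repair-deficient yeast strain treated with compounds.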

[2] = NCI Yeast Anticancer Drug Screen. Data for the wt1 strain (AID 149);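 further: 0% = growth of vehicle-treated wt1 cultures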; details: S. cerevisiae wt1 strain (SPY 50644) growth inhibition, active compounds read high
In short: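 Yeast wt1 strain exposed to compounds; growth inhibition measured relative to vehicle-treated controls.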

[3] = NCI Yeast Anticancer Drug Screen. Data for the rad50EPP+ strain (AID 151);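 further: 0% = growth of vehicle-treated control cultures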; details: S. cerevisiae rad50 mutant strain, active compounds read high
In short: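 Growth inhibition read against vehicle controls in rad50EPP+ yeast, a strain altered in DNA damage repair, after compound exposure.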

[4] = NCI Yeast Anticancer Drug Screen. Data for the mgt1 strain (AID 153); details: S. cerevisiae mgt1 mutant growth inhibition, active compounds read high
In short: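 mgt1 yeast grown with test compound; read-out is growth inhibition versus vehicle-treated cultures.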

[5] = NCI Yeast Anticancer Drug Screen. Data for the rad50 strain (AID 155);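 further: 0% = growth of vehicle-only cultures of the same strain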; details: S. cerevisiae rad50 strain growth inhibition, active compounds read high
In short: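 Yeast carrying a defined DNA repair defect were exposed to test compounds, and growth was compared with vehicle-treated controls to give percent inhibition.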

[6] = NCI Yeast Anticancer Drug Screen. Data for the mec2-1 strain (AID 157); details: S. cerevisiae mec2-1 strain, active compounds read high
In short: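 Yeast mec2-1 mutant treated with compound. Readout: growth inhibition vs vehicle controls.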

[7] = NCI Yeast Anticancer Drug Screen. Data for the rad14 strain (AID 159);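 further: 0% = growth of vehicle-treated control cultures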; details: S. cerevisiae rad14 strain growth inhibition, active compounds read high
In short: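 Yeast cells carrying a defined DNA-repair defect were exposed to compounds, and growth inhibition was calculated relative to vehicle-treated control cultures.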

[8] = NCI Yeast Anticancer Drug Screen. Data for the sgs1 mgt1 strain (AID 161);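 further: 0% = growth of cultures given vehicle only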; details: S. cerevisiae sgs1 mgt1 strain, active compounds read high
In short: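 Mutant yeast exposed to compound; growth scored against vehicle-only wells.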

[9] = NCI Yeast Anticancer Drug Screen. Data for the CLN2oe strain (AID 163);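 further: 0% = growth of vehicle-only control cultures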; details: S. cerevisiae CLN2oe strain, active compounds read high
In short: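 Read-out: yeast growth inhibition, expressed relative to vehicle-only controls. The strain bears an engineered cell-cycle alteration.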

[10] = NCI Yeast Anticancer Drug Screen. Data for the cln2 rad14 strain (AID 165);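 further: 0% = growth equal to vehicle treated cultures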; details: S. cerevisiae cln2 rad14 strain, active compounds read high
In short: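 cln2 rad14 yeast strain; compound exposure; growth inhibition read vs vehicle controls.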

[11] = NCI Yeast Anticancer Drug Screen. Data for the bub3 strain (AID 167); details: S. cerevisiae bub3 mutant strain, active compounds read high
In short: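 Compounds were applied to a genetically altered yeast strain carrying a cell-cycle control defect. Growth inhibition was scored against vehicle-treated controls.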

[12] = NCI Yeast Anticancer Drug Screen. Data for the wt2 strain (AID 169);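 further: 0% = growth of vehicle-treated yeast cultures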; details: S. cerevisiae wt2 strain growth inhibition, active compounds read high
In short: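 Read-out: growth inhibition versus vehicle-treated control cultures after compound exposure of the yeast strain.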

[13] = NCI Yeast Anticancer Drug Screen. Data for the sgs1 strain (AID 173);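 further: 0% = growth of vehicle-only control cultures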; details: S. cerevisiae sgs1 mutant, active compounds read high
In short: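 Read-out: yeast growth inhibition relative to vehicle controls, following compound exposure of a strain with a defined DNA repair/cell cycle alteration.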

[14] = NCI Yeast Anticancer Drug Screen. Data for the mlh1 rad18 strain (AID 175); details: S. cerevisiae mlh1 rad18 strain growth inhibition, active compounds read high
In short: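 Yeast w/ defined DNA-repair lesions; compound exposure; growth vs vehicle controls → % inhibition.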

[15] = NCI Yeast Anticancer Drug Screen. Data for the rad18 strain (AID 177); details: S. cerevisiae rad18 mutant growth inhibition, active compounds read high
In short: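 Readout: growth inhibition vs vehicle controls. Cells: genetically altered yeast strain, DNA repair defect.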

[16] = at 5.0 µM (retest, dose inferred, filed as 0.5)
[17] = at 50.0 µM (retest, dose inferred, filed as 5.0)

## CCCCOC(=O)N[C@H]1CCc2cc(OC)c(OC)c(OC)c2-c2ccc(SC)c(=O)cc21
[1]; at 1.2 µM
  growth inhibition: -2%
[1]; at 3.7 µM
  growth inhibition: 1%
[1]; at 11.0 µM
  growth inhibition: 6%
[1]; at 33.0 µM
  growth inhibition: 36%
[1]; at 100.0 µM
  growth inhibition: 77% (active)
[2]; at 1.2 µM
  growth inhibition: -2%
[2]; at 3.7 µM
  growth inhibition: -3%
[2]; at 11.0 µM
  growth inhibition: -4%
[2]; at 33.0 µM
  growth inhibition: 3%
[2]; at 100.0 µM
  growth inhibition: 55%
[3]; at 1.2 µM
  growth inhibition: 1%
[3]; at 3.7 µM
  growth inhibition: -1%
[3]; at 11.0 µM
  growth inhibition: -4%
[3]; at 33.0 µM
  growth inhibition: -6%
[3]; at 100.0 µM
  growth inhibition: -11%
[4]; at 1.2 µM
  growth inhibition: -5%
[4]; at 3.7 µM
  growth inhibition: -3%
[4]; at 11.0 µM
  growth inhibition: -1%
[4]; at 33.0 µM
  growth inhibition: 49%
[4]; at 100.0 µM
  growth inhibition: 77% (active)
[5]; at 1.2 µM
  growth inhibition: 1%
[5]; at 3.7 µM
  growth inhibition: 6%
[5]; [16]
  growth inhibition: -15%
[5]; at 11.0 µM
  growth inhibition: 14%
[5]; at 33.0 µM
  growth inhibition: 51%
[5]; [17]
  growth inhibition: 52%
[5]; at 50.0 µM
  growth inhibition: 82.5% (active)
[5]; at 100.0 µM
  growth inhibition: 81% (active)
[6]; at 1.2 µM
  growth inhibition: -6%
[6]; at 3.7 µM
  growth inhibition: -3%
[6]; [16]
  growth inhibition: -19%
[6]; at 11.0 µM
  growth inhibition: -2%
[6]; at 33.0 µM
  growth inhibition: 15%
[6]; [17]
  growth inhibition: 48%
[6]; at 50.0 µM
  growth inhibition: 53%
[6]; at 100.0 µM
  growth inhibition: 81% (active)
[7]; at 1.2 µM
  growth inhibition: -1%
[7]; at 3.7 µM
  growth inhibition: 2%
[7]; at 11.0 µM
  growth inhibition: 7%
[7]; at 33.0 µM
  growth inhibition: 49%
[7]; at 100.0 µM
  growth inhibition: 84% (active)
[8]; [16]
  growth inhibition: 3%
[8]; [17]
  growth inhibition: -13%
[8]; at 50.0 µM
  growth inhibition: 82.5% (active)
[9]; at 1.2 µM
  growth inhibition: -2%
[9]; at 3.7 µM
  growth inhibition: -5%
[9]; at 11.0 µM
  growth inhibition: -1%
[9]; at 33.0 µM
  growth inhibition: 30%
[9]; at 100.0 µM
  growth inhibition: 79% (active)
[10]; [16]
  growth inhibition: -17%
[10]; [17]
  growth inhibition: 60%
[10]; at 50.0 µM
  growth inhibition: 58.3%
[11]; at 1.2 µM
  growth inhibition: -9%
[11]; at 3.7 µM
  growth inhibition: -8%
[11]; [16]
  growth inhibition: 0%
[11]; at 11.0 µM
  growth inhibition: -5%
[11]; at 33.0 µM
  growth inhibition: 2%
[11]; [17]
  growth inhibition: 55%
[11]; at 50.0 µM
  growth inhibition: 77.8% (active)
[11]; at 100.0 µM
  growth inhibition: 81% (active)
[12]; at 1.2 µM
  growth inhibition: -2%
[12]; at 3.7 µM
  growth inhibition: -3%
[12]; at 11.0 µM
  growth inhibition: -1%
[12]; at 33.0 µM
  growth inhibition: 29%
[12]; at 100.0 µM
  growth inhibition: 86% (active)
[13]; at 1.2 µM
  growth inhibition: -3%
[13]; at 3.7 µM
  growth inhibition: -5%
[13]; at 11.0 µM
  growth inhibition: 2%
[13]; at 33.0 µM
  growth inhibition: 38%
[13]; at 100.0 µM
  growth inhibition: 89% (active)
[14]; [16]
  growth inhibition: -12%
[14]; [17]
  growth inhibition: 47%
[14]; at 50.0 µM
  growth inhibition: 92.9% (active)
[15]; at 1.2 µM
  growth inhibition: -1%
[15]; at 3.7 µM
  growth inhibition: 0%
[15]; at 11.0 µM
  growth inhibition: 7%
[15]; at 33.0 µM
  growth inhibition: 26%
[15]; at 100.0 µM
  growth inhibition: 80% (active)
